Source: the supplement of paper PMC11732987, “Enantioselective OTUD7B fragment discovery through chemoproteomics screening and high-throughput optimisation” (Communications Chemistry, 2025)

How the values were obtained:
Experiment in all cases: log2 ratio of Biotin-Ahx-Ub-VS probe labelling (fragment/DMSO); higher = less target engagement (more negative = stronger competition), active = hit call of the paper (q ≤ 0.05, log2 ratio ≤ -1)
Settings in all cases: compound concentration: 200 uM; treatment time: 3 h
ALG13 = target: T1, ALG13 (UniProt Q9NP73)
T1 sequence (whole entry): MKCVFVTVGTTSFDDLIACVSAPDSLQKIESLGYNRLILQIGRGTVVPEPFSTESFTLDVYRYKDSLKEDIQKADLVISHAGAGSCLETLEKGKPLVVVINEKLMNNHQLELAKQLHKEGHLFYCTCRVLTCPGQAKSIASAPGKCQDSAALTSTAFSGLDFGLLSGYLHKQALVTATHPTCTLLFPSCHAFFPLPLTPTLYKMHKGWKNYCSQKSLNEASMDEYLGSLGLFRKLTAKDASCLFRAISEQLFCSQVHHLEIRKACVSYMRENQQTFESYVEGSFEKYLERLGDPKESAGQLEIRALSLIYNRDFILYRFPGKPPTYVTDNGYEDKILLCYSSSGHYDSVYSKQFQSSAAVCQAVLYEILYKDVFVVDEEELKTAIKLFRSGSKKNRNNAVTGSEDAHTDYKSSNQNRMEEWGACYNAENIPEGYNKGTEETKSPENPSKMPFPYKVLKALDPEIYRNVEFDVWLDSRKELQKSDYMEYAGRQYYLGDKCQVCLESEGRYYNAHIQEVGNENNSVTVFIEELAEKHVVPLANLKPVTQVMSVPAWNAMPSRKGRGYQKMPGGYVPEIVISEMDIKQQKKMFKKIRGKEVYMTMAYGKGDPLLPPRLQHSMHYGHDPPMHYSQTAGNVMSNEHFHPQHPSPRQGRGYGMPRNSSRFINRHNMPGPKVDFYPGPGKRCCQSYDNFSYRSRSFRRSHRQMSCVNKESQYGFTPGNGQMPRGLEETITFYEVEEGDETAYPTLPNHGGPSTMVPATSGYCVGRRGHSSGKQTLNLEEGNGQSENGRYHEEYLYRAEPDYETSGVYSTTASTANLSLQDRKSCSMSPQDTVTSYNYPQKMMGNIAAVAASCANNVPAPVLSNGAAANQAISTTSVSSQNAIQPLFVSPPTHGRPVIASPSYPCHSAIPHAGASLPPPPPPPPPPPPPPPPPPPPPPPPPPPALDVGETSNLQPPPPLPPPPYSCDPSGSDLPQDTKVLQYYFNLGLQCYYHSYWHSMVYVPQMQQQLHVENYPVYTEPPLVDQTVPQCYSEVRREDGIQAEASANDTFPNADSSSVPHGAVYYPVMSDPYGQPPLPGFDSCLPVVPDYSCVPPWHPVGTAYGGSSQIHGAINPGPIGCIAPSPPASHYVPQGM
Method in brief: (§1)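 Global-median-normalised Spectronaut label-free quantities were compared by unpaired t-test, and values are average log2 ratios of fragment over vehicle. Only proteins with ≥2 unique peptides were used. HEK293T lysate (495 µg per sample) was treated in triplicate with fragment at 200 µM or vehicle for 3 h and then with Biotin-Ahx-Ub-VS at 0.5 µM final for 1 h. Labelled DUBs were then NeutrAvidin-enriched, digested with LysC and trypsin, and run by diaPASEF LC-MS/MS.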

ATXN3 = ATXN3 (UniProt P54252)
Chain of ATXN3 (P54252 whole entry): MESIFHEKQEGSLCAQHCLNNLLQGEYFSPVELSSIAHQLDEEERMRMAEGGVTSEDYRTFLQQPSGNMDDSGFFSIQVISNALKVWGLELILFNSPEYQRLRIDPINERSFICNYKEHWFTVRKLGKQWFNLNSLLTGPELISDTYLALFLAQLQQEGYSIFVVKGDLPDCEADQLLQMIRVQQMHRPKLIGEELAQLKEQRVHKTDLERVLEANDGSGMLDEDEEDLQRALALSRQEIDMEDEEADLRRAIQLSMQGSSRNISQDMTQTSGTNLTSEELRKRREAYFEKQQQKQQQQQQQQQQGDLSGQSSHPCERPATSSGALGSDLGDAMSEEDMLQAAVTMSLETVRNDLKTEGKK
Method in brief: as §1

BAP1 = target: T2, BAP1 (UniProt Q92560)
T2 sequence (whole entry): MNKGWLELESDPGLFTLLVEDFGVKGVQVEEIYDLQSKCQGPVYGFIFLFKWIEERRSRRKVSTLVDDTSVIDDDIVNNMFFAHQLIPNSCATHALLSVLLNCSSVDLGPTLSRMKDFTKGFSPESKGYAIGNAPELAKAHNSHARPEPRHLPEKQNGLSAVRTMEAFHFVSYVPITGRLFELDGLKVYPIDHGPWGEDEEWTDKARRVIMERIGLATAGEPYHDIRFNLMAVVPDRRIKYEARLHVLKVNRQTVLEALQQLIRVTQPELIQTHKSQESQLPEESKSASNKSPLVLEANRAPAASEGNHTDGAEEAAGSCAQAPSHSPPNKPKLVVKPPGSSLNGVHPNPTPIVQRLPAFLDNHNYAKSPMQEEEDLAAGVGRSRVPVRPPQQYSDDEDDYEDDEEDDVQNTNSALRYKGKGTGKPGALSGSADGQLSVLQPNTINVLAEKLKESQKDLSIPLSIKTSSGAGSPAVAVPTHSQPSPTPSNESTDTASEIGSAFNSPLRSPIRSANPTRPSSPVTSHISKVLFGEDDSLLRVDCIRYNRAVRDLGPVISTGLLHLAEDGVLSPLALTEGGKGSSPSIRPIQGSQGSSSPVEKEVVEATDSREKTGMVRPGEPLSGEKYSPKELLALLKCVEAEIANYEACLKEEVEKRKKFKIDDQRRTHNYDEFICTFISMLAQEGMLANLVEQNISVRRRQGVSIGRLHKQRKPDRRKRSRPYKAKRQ
Method in brief: as §1

EIF3F = EIF3F (UniProt O00303)
Chain of EIF3F (O00303 whole entry): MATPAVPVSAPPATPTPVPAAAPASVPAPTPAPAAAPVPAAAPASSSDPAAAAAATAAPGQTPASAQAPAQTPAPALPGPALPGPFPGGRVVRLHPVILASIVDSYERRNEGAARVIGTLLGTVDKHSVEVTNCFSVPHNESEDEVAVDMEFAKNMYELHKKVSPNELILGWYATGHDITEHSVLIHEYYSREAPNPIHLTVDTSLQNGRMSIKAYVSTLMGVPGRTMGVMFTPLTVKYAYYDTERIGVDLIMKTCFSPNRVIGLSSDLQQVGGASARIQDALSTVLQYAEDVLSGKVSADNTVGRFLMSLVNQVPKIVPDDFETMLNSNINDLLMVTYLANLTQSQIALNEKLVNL
Method in brief: as §1

EIF3H = EIF3H (UniProt O15372)
Chain of EIF3H (O15372 whole entry): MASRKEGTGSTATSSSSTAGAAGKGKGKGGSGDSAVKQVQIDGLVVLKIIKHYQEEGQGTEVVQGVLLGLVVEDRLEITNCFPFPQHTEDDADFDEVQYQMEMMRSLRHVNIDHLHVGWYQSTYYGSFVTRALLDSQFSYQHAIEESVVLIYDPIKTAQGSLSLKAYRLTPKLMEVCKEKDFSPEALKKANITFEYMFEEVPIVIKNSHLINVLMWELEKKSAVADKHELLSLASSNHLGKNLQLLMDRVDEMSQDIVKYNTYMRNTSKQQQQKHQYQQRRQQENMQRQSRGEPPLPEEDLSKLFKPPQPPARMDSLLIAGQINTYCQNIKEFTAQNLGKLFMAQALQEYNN
Method in brief: as §1

FAM105A = target: T3, FAM105A (UniProt Q9NUU6)
T3 sequence (whole entry): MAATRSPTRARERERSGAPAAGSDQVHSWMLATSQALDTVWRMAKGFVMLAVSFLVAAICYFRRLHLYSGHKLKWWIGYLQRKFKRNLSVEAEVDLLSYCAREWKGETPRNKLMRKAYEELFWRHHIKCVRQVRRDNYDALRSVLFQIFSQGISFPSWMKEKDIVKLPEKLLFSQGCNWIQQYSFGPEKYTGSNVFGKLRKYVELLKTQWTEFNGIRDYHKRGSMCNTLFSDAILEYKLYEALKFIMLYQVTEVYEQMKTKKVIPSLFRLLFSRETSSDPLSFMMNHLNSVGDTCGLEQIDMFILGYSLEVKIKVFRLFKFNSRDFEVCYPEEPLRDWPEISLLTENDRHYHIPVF
Method in brief: as §1

OTUB1 = OTUB1 (UniProt Q96FW1)
Chain of OTUB1 (Q96FW1 whole entry): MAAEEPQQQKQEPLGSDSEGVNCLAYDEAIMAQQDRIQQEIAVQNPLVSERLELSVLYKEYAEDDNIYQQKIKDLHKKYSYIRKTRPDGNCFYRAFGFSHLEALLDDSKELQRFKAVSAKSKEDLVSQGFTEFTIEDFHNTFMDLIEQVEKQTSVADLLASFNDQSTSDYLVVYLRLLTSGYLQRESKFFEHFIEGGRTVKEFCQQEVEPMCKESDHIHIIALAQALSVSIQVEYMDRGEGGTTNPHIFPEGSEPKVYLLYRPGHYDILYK
Method in brief: as §1

OTUD4 = target: T4, OTUD4 (UniProt Q01804)
T4 sequence (whole entry): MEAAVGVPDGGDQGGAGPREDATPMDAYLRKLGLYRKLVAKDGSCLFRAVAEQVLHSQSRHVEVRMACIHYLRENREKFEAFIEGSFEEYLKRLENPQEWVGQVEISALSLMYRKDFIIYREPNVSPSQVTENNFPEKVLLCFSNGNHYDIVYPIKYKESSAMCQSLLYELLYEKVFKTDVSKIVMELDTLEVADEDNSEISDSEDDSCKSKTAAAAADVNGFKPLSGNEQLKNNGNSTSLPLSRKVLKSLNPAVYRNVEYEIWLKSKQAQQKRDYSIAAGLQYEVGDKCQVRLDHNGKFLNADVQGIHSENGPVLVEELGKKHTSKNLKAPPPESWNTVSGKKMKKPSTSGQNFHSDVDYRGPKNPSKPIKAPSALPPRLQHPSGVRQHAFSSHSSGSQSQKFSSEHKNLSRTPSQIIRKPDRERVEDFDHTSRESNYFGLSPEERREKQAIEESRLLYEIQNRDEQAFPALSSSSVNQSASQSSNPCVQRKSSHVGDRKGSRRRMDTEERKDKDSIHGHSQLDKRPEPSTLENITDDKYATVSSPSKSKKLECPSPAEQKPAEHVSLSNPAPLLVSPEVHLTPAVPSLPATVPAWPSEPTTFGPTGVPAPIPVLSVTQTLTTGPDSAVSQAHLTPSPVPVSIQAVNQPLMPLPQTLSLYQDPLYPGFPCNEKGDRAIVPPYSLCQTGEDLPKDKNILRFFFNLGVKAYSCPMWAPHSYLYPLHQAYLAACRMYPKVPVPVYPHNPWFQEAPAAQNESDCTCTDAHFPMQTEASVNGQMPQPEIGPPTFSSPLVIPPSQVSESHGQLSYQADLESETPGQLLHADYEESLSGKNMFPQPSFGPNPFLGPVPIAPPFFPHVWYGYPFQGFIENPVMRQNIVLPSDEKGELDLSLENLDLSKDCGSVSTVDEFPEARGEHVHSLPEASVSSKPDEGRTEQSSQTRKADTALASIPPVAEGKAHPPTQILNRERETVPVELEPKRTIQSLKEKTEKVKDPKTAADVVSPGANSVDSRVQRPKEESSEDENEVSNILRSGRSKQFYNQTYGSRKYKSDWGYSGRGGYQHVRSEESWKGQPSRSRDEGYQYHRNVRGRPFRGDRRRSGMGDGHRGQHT
Method in brief: as §1

OTUD5 = target: T5, OTUD5 (UniProt Q96G74)
T5 sequence (whole entry): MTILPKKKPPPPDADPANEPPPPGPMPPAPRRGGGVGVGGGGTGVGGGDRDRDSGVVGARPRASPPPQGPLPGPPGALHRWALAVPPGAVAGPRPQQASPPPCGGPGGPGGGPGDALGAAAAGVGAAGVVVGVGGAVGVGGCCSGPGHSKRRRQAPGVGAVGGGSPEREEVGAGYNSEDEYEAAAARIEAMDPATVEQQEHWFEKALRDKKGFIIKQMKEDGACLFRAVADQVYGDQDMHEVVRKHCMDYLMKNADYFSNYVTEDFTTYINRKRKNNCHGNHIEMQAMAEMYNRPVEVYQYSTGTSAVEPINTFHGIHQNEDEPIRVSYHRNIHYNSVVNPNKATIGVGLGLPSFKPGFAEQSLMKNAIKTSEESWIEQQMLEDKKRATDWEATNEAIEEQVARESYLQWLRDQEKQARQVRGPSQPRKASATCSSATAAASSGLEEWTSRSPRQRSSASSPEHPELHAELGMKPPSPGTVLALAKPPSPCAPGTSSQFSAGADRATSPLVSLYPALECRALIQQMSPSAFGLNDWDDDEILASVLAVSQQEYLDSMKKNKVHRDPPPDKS
Method in brief: as §1

Measured: log2 ratio of Biotin-Ahx-Ub-VS probe labelling

Cl.O=C(CCl)N1CCn2cncc2C1
inactive: ALG13 0.285 | ATXN3 -0.224 | BAP1 -0.163 | EIF3F -0.0339 | EIF3H 0.0971 | FAM105A -0.433 | OTUB1 -0.000993 | OTUD4 0.0549 | OTUD5 -0.214
